This passage reports outcome results from PubChem BioAssay (NCATS).

Results filed as inconclusive are left out. Calls of active or inactive are those of the source. The call rests on the fitted dose curve; in most records, active means well fitted inhibition curve with a large enough effect; inconclusive means small, poorly fitted or top-dose-only effect; inactive means flat fitted curve, though single readings scatter. Where a SMILES comes first, the peptide text is derived from it. [ ]: non-standard residue; d: D form. ξ: configuration not given here. ξTyr(βOH) = NC(C(=O)O)C(O)c1ccc(O)cc1

The experiment has as its system NIH3T3. Description: qHTS assay to identify novel small-molecules to repurpose for Merkel cell carcinoma treatment (AID 1296009). Further: nearly all actives have a fitted effect of over 60% in size. Particulars: MCC and control cell lines, CellTiter-Glo viability, 72 h; at 44.8 µM (top of the series) unless noted. An excerpt: MCC is a rare and aggressive neuroendocrine skin cancer with limited treatment options. Approximately 80% of MCCs have the Merkel cell polyomavirus (MCPyV) DNA integrated into the host genome (virus-positive: VP-MCC) and viral oncogenes drive oncogenesis. The remaining MCCs are virus-negative (VN-MCC) and are caused by UV mutagenesis. To identify novel treatments for VP-MCC and/or VN-MCC we screened three VP-MCC cell lines (WAGA, MKL-1, MKL-2), three VN-MCC cell lines (MCC-13, MCC-26, UISO), and four immortalized, non-transformed control cell lines (HaCaT, HEK293T, CRL7250, NIH-3T3) against ~2,400 compounds in the NCGC Pharmaceutical Collection (NPC) and ~1,900 compounds in the Mechanism Interrogation PlatE (MiPE). Using cell viability as a readout (CellTiter-Glo assay) we found both overlapping and distinct drugs that can be repurposed for the treatment of VP-MCC and VN-MCC.
A high-throughput screen was conducted in 1536-well white flat bottom plates (Corning) on a Kalypsys robotic system. Cell lines WAGA, MKL-1, MKL-2, MCC-13, MCC-26, UISO, HaCaT, HEK293T, CRL7250, and NIH-3T3 were screened against 2 small molecule annotated drug libraries NPC and MIPE in dose response (8 and 11 pt. respectively) measuring cell viability after 72 hours of incubation. […] A 1,536 pintool (Kalypsys) was used to transfer 23 nL of compound in DMSO to the 1,536-well assay plates. After 72 hr incubation at 37 degree celsius, 2.5 uL of CellTiter-Glo (Promega) was dispensed into each well using a BiorapTR. Plates were incubated at room temperature for 10 min, transferred to a ViewLux (PerkinElmer) and the luminescence was recorded using an exposure time of 2 seconds. Relative luminescence units (RLUs) were normalized to in-plate controls (no cells as a positive (cytotoxicity) control, DMSO as negative control) and the normalized data was processed using NCATS in-house software.
Take `CC(C)(O)c1ccc2c(c1)C(=O)C[C@H]1[C@](C)(C(=O)O)CCC[C@]21C`: the compound was classed as inactive.

`COC(=O)C1(O)C(OC(C)=O)CCC2C3(CC(c4ccoc4)OC3=O)C(C)=CCC21C(=O)OC` (stereo not given): the outcome is “inactive [at 17.4 µM]”.

Consider `CCCNCCOc1ccc(NC(=O)c2c[nH]c3c2C(=O)CCC3)cc1F`, for which the compound was called inactive.

Take `CC1=C2C(=O)C=C(CO)C2C2OC(=O)C(CS(=O)(=O)O)C2C(OC(=O)Cc2ccc(O)cc2)C1` (stereo not given): the outcome is “inactive [at 17.4 µM]”.

For the compound `C=CC(C)(C)C12Nc3c(ccc4c3OC(C)(C)C=C4)C1(O)CC1C(=O)N3CCCC3C(=O)N12` (stereo not given), the outcome is “inactive [at 17.4 µM]”.

`CC(=O)c1c(C)cccc1O[C@@H]1O[C@H](CO)[C@@H](O)[C@H](O)[C@H]1O`: the outcome was inactive.

Turning to `CC1(C)[C@@H]2CC=C(CO[C@@H]3O[C@H](CO[C@@H]4OC[C@H](O)[C@H](O)[C@H]4O)[C@@H](O)[C@H](O)[C@H]3O)[C@H]1C2`, the outcome is “inactive [at 17.4 µM]”.

For `CC(=O)OC(C)(C)/C=C/C(=O)[C@](C)(O)C1[C@H](O)C[C@@]2(C)[C@@H]3CC=C4[C@@H](C[C@H](O[C@@H]5O[C@H](CO)[C@@H](O)[C@H](O)[C@H]5O)C(=O)C4(C)C)[C@]3(C)C(=O)C[C@]12C` (stereo not given in full), the outcome was “inactive [at 17.4 µM]”.

On to `CC(=O)NC1C(OC2CCC3(C)C(CCC4(C)C3CC=C3C5CC(C)(C)CCC5(C(=O)O)C(O)CC34C)C2(C)C)OC(CO)C(O)C1O` (stereo not given), for which the outcome is “inactive [at 17.4 µM]”.

As to `COc1cnc(-n2cnc(C)n2)c2[nH]cc(C(=O)C(=O)N3CCN(C(=O)c4ccccc4)CC3)c12`, the result was inactive.

Turning to `COC(=O)c1c(CC=C(C)C)c(OC2OC(CO)C(O)C(O)C2O)c2ccccc2c1OC1OC(CO)C(O)C(O)C1O` (stereo not given), the outcome is “inactive [at 17.4 µM]”.

In the case of `Cc1cn(-c2cc(NC(=O)c3ccc(C)c(Nc4nccc(-c5cnccn5)n4)c3)cc(C(F)(F)F)c2)cn1`, the result was inactive.

Regarding `CC(=O)OC1(C)CC(O)C2(O)C=COC(OC3OC(CO)C(O)C(O)C3O)C12` (stereo not given), the outcome is “inactive [at 17.4 µM]”.

`Cn1cc(-c2c[nH]c3ncnc(N4CCOCC4)c23)cn1`: the outcome was inactive.

In the case of `COc1ccc2[nH]c(S(=O)Cc3ncc(C)c(OC)c3C)nc2c1` (stereo not given), the compound was classed as inactive.

For `CC(=O)OCC1=CCC2C(C)(C)CCCC2(C)C12CCC(C)(CC(=O)O)O2` (stereo not given), the outcome was inactive.

In the case of `CC(C)C1NC(=O)CNC(=O)C2CCCN2C(=O)C(Cc2c[nH]c3ccccc23)NC(=O)CNC(=O)C(C(O)c2ccc(O)cc2)NC(=O)CNC1=O` (stereo not given) (cyclo(G[ξTyr(βOH)]GWPGV); configuration not given here), the outcome was “inactive [at 17.4 µM]”.

As for `CC(C)NC(=O)c1ccc(C#Cc2ccncc2)cn1`, the compound was called inactive.

Regarding `O=C(OCc1ccccc1O[C@@H]1O[C@H](CO)[C@@H](O)[C@H](O)[C@H]1O)C1(O)C=CCCC1O` (stereo not given in full), the outcome was “inactive [at 17.4 µM]”.

`C=Cc1cc2oc(-c3ccc(O)c(F)c3)nc2cc1O`: the compound was classed as inactive.

For the compound `C[C@@H]1O[C@@H](O[C@H]2[C@H](O[C@H]3[C@H](O[C@H]4CC[C@@]5(C)C(CC[C@]6(C)C5CC=C5[C@@H]7CC(C)(C)C[C@@H](O)[C@]7(C)CC[C@]56C)[C@@]4(C)CO)O[C@H](C(=O)O)[C@@H](O)[C@@H]3O)O[C@H](C(=O)O)[C@H](O)[C@@H]2O)[C@H](O)[C@H](O)[C@H]1O` (stereo not given in full), the outcome was “inactive [at 9.27 µM]”.

On to `O=C(O)CC(CCc1ccccc1)OC1OC(CO)C(O)C(O)C1O` (stereo not given), for which the outcome was inactive.

As for `C[C@@]12CC3(S(=O)(=O)O)OC(O1)[C@]1(COC(=O)c4ccccc4)[C@H]3C[C@]21O[C@@H]1O[C@H](CO)[C@@H](O)[C@H](O)[C@H]1O`, the outcome is “inactive [at 17.4 µM]”.

With `CCCN1CCC[C@@H](c2cccc(S(C)(=O)=O)c2)C1`, the result was inactive.

For the compound `CC(NC(=O)CC(=O)O)C(=O)Nc1ccccc1C(N)=O` (stereo not given), the compound was classed as inactive.

As for `COc1ccc(C2(O)c3ccccc3NC(=O)C2OC)cc1` (stereo not given), the result was inactive.

On to `COc1ccc(-n2c(=O)[nH]c3cc(C(=O)NCc4ccc(Cl)cc4)sc3c2=O)nc1OC`, for which the outcome was inactive.

With `Nc1nc(COC(=O)c2ccc([N+](=O)[O-])cc2)nc(Nc2ccccc2)n1`, the result was inactive.

In the case of `COC(=O)c1cc(OC)cc(OC)c1C(=O)c1c(OC)cc2c(c1O)C1CCC(O)C(C)(O2)O1` (stereo not given), the outcome is “inactive [at 17.4 µM]”.

`CCN1CCN(C(=O)N[C@@H](C(=O)N[C@@H]2C(=O)N3[C@@H]2SC(C)(C)[C@@H]3C(=O)O)c2ccccc2)C(=O)C1=O`: the result was inactive.

On to `OC[C@@]1(O)CO[C@H](OC[C@H]2O[C@@H](OC(CCCCc3ccc(O)cc3)CCc3ccc(O)cc3)[C@H](O[C@H]3OC[C@](O)(CO)[C@H]3O)[C@@H](O)[C@@H]2O)[C@@H]1O` (stereo not given in full), for which the outcome was “inactive [at 17.4 µM]”.

On to `CC1=C(CO)C2(C)CCCC(C)(C)C2C(O)C1O` (stereo not given), for which the compound was classed as inactive.

Regarding `C=C1C(=O)O[C@@H]2CC(C)=C([C@@H](C)CCCOC(C)=O)[C@@H](O)[C@H]12`, the outcome was inactive.

Regarding `C=C1C(OC(C)=O)CCC2(C)CCC(C(C)(C)O)CC12` (stereo not given), the compound was called inactive.

On to `COC(=O)C1=CO[C@@H](O[C@@H]2O[C@H](CO)[C@@H](O)[C@H](O)[C@H]2O)[C@H]2[C@@H]1C=C[C@]21C=C([C@H](C)OC(=O)/C=C/c2ccc(O[C@@H]3O[C@H](CO)[C@@H](O)[C@H](O)[C@H]3O)cc2)C(=O)O1`, for which the outcome was “inactive [at 17.4 µM]”.

Turning to `O=C(O)C[C@H]1CCC(=O)[C@@H]1C/C=C\CCO`, the compound was classed as inactive.

Regarding `CSCC1OC(n2cnc3c(=O)[nH]cnc32)C(O)C1O` (stereo not given), the compound was classed as inactive.

Take `CC1=CCC[C@@H]2[C@](CCc3ccoc3)(C(=O)O)[C@H](C)CC[C@@]12C`: the outcome was inactive.

For the compound `O=C(CCCCC1CCCCC1)N1CCC(c2cnc[nH]2)CC1`, the call was inactive.

Turning to `CC1(C)CC[C@]2(C(=O)O[C@@H]3O[C@H](CO[C@@H]4O[C@H](CO)[C@@H](O)[C@H](O)[C@H]4O)[C@@H](O)[C@H](O[C@@H]4O[C@H](CO)[C@@H](O)[C@H](O)[C@H]4O)[C@H]3O)CC[C@]3(C)C(=CCC4[C@@]5(C)CC[C@H](O[C@@H]6OC[C@@H](O)[C@H](O)[C@H]6O)[C@@](C)(C(=O)O)C5CC[C@]43C)[C@@H]2C1` (stereo not given in full), the outcome was “inactive [at 9.27 µM]”.
